# Test results as given in the supplement of paper PMC6522484.
# “And” between values parts separate entries of the source, which are not always exact repeats. Identical values can stand only once. ± gives the standard deviation of the averaged measurements.
# Test system: DLD1
# Assay: cell viability (CellTiter-Glo) relative to plate median (fraction of plate median); higher = more viable cells
# Conditions: 5 µM; treatment time 24 h; reporter: 7TFP
# How it was run: (§1)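 Library compounds, at a final 5 µM, stayed on reporter cells for 24 h. The cells were colorectal cancer lines stably transduced with lentiviral TCF/Wnt firefly luciferase reporters, seeded in 384-well plates 24 h before dosing. Firefly luciferase or CellTiterGlo luminescence from parallel plates was normalised to the plate median in webcellHTS2 (additive, no log transformation), and two independent replicates were averaged.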
row,SMILES,cell viability
1,C(=C\c1ccccc1)/CN1CCN(C(c2ccccc2)c2ccccc2)CC1,0.989 ± 0.072
2,COc1c2occc2cc2ccc(=O)oc12,1.04 ± 0.05
3,COc1ccc2c(c1)OC/C(=C/c1ccc(O)c(O)c1)C2=O,0.99 ± 0.043
4,CC(=O)[C@H]1CC[C@H]2[C@@H]3CC=C4C[C@@H](O)CC[C@]4(C)[C@H]3CC[C@]12C,1.07 ± 0.028
5,COc1cc(OC)c(C(C)=O)c(O)c1C,0.992 ± 0.026

# Test system: HCT116
# Assay: as above
# Conditions: 5 µM; treatment time 24 h; reporter: TCF4/Wnt
# How it was run: as §1
row,SMILES,cell viability
1,S=P(N1CC1)(N1CC1)N1CC1,0.928 ± 0.017
2,C#C[C@]1(O)CC[C@H]2[C@@H]3CCC4=C(CCC(=O)C4)[C@H]3CC[C@@]21C,0.974 ± 0.14
3,N=C(N)NCCCCN,1.15 ± 0.014
4,CS(=O)(=O)c1ccc(C2=C(c3ccccc3)C(=O)OC2)cc1,1.04 ± 0.042
5,CCC(=O)O[C@@H]1[C@@H](OC2C(C)/C=C/C(=O)OC(C)C(CO[C@@H]3O[C@H](C)[C@@H](OC(=O)CC)[C@@H](OC)[C@H]3OC)C3OC3/C=C/C(=O)C(C)(O)CC2C)O[C@@H](C)C[C@H]1OC (stereo partly specified) [Chalcomycin B],1.06 ± 0.064
6,CC(=O)O[C@@H]1C[C@@]2(C)C(CC[C@@H]2C(C)=O)C2CCC3=CC(=O)CC[C@]3(C)C21 (stereo partly specified),1.09 ± 0.042
7,O=C(O)CN1C(=O)c2cccc3cccc(c23)C1=O,0.967 ± 0.017
8,C=C1c2c(Cl)ccc(O)c2C(=O)C2=C(O)[C@]3(O)C(=O)C(C(N)=O)=C(O)[C@@H](N(C)C)[C@@H]3[C@@H](O)[C@H]12.O=C(O)c1cc(S(=O)(=O)O)ccc1O,1.02 ± 0.042
9,N[C@@H](C(=O)N[C@@H]1C(=O)N2C(C(=O)O)=C(Cl)CS[C@H]12)c1ccccc1,0.955 ± 0.064
10,COc1ccc(OC)c(C(O)CNC(=O)CN)c1 (stereo unspecified),0.912 ± 0.064
11,COc1ccc(-c2cc(=O)c3c(O)c(OC)c(O[C@@H]4O[C@H](CO[C@@H]5O[C@@H](C)[C@H](O)[C@@H](O)[C@H]5O)[C@@H](O)[C@H](O)[C@H]4O)cc3o2)cc1,0.951 ± 0.056
12,O=c1[nH]cc(F)c(=O)[nH]1,0.905 ± 0.054
13,O=C(CCCCCCCCCCCCC1CCCC1)Nc1ccc(S(=O)(=O)c2ccc(NC(=O)CCCCCCCCCCCCC3CCCC3)cc2)cc1,1.04 ± 0.087
14,CC(=O)OCC1=C(C(=O)O)N2C(=O)[C@@H](NC(=O)Cc3cccs3)[C@H]2SC1,1.06 ± 0.021
15,C[C@H](CCC(=O)O)[C@H]1CC[C@H]2[C@@H]3C(=O)C[C@@H]4CC(=O)CC[C@]4(C)[C@H]3CC(=O)[C@]12C,0.911 and 0.941
16,C[C@@H]1O[C@@H]1P(=O)(O)O,0.995 ± 0.15

row,SMILES,cell viability
1,NC[C@@H]1O[C@H](O[C@H]2[C@@H](O)[C@H](O[C@@H]3[C@@H](O)[C@H](N)C[C@H](N)[C@H]3O[C@H]3O[C@H](CO)[C@@H](O)[C@H](O)[C@H]3N)O[C@@H]2CO)[C@H](N)[C@@H](O)[C@@H]1O,0.975 ± 0.064
2,NCC[C@H](O)C(=O)N[C@@H]1C[C@H](N)[C@@H](O[C@H]2O[C@H](CN)[C@@H](O)[C@H](O)[C@H]2O)[C@H](O)[C@H]1O[C@H]1O[C@H](CO)[C@@H](O)[C@H](N)[C@H]1O,1 ± 0.037
3,CC1COc2c(N3CCN(C)CC3)c(F)cc3c(=O)c(C(=O)O)cn1c23 (stereo unspecified),1.04 ± 0.16
4,COc1cccc2c1C(=O)c1c(O)c3c(c(O)c1C2=O)C[C@@](O)(C(=O)CO)C[C@@H]3O[C@H]1C[C@H](N)[C@H](O)[C@H](C)O1,0.67 ± 0.22
5,C[C@H]1[C@H]2CC[C@H]3[C@@H]4CC=C5C[C@@H](N(C)C)CC[C@]5(C)[C@H]4CC[C@]23CN1C,0.783 ± 0.14
6,COc1ccc2[nH]c([S+]([O-])Cc3ncc(C)c(OC)c3C)nc2c1 (stereo unspecified),1.01 ± 0.048
7,CCc1nc(N)nc(N)c1-c1ccc(Cl)cc1,0.999 ± 0.03
8,NC(Cn1ccc(=O)c(O)c1)C(=O)O (stereo unspecified),0.8415 ± 0.00071
9,Nc1nc(F)nc2c1ncn2[C@@H]1O[C@H](COP(=O)(O)O)[C@@H](O)[C@@H]1O,0.942 ± 0.019
10,"CC(C)CC1NC(=O)C(NC(=O)c2ncccc2O)C(C)OC(=O)C(c2ccccc2)N(C)C(=O)C(C)NC(=O)C(C(C)C(C)C)N(C)C(=O)CN(C)C(=O)C2CCCN2C1=O (single isomer, unassigned; isomere) [Neoviridogrisein II (Isomere)]",0.991 ± 0.07
11,COC(=O)N/N=C/c1c[n+]([O-])c2ccccc2[n+]1[O-],0.998 ± 0.2
12,NNCCc1ccccc1,0.943 ± 0.069
13,Clc1ccc(C(c2ccccc2Cl)C(Cl)Cl)cc1 (stereo unspecified),0.895 ± 0.15
14,CCCCCC(=O)Cc1cc(O)cc(O)c1C(=O)Oc1cc(CC(=O)CCCCC)c(C(=O)O)c(OC)c1,1.01 ± 0.018
15,CC1CC2C3CCC4=CC(=O)C=CC4(C)C3(F)C(O)CC2(C)C1C(=O)CO (stereo unspecified),0.895 ± 0.043
